Test results from PubChem BioAssay (NCATS).
Results filed as inconclusive are left out. The source made the active and inactive calls. Calls come from the whole dose curve.

Assay: qHTS Assay for Lipid Storage Modulators (AID 1519); for activity change, negative = inhibition: % is set by controls: 0 for no effect and ±100 for the full control effect
Details: Drosophila S3 cells, BODIPY lipid droplet/cell ratio, laser cytometry; at 57.5 µM (top of the series); cells loaded with oleic acid
How it was run: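 Cells seeded at 5,000 per well were treated with compounds over a concentration series and loaded with oleic acid (400 uM, as added). Lipid droplet fluorescence (488 nm excitation, 500-530 nm channel) was read by laser-scanning cytometry and normalized to 20 uM Triacsin C.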
In the case of `CC(C)NC(=O)N1CCCC2(CCN(C(=O)c3cc(C(F)(F)F)cc(C(F)(F)F)c3)CC2)C1`, the activity change, negative = inhibition is reported as -6.13% (inactive).
In the case of `N#Cc1cccc(NC(=O)N2CCC3(CC2)CCN(C(=O)c2csnn2)CC3)c1`, the activity change, negative = inhibition is reported as 5.57% (inactive).
With `O=C(Oc1ccccc1)N1CCC[C@@]2(CCN(c3ncccn3)C2)C1` the activity change, negative = inhibition was 4.5% (inactive).
In the case of `COCC(=O)N1CCC[C@@]2(CCN(Cc3ccccc3OC)C2)C1`, the activity change, negative = inhibition is reported as 3.26% (inactive).
With `CC(C)NC(=O)N1CC[C@@]2(CCCN(C(=O)c3cc(C(F)(F)F)cc(C(F)(F)F)c3)C2)C1` the activity change, negative = inhibition was 1.68% (inactive).
In the case of `O=C(Nc1cccc(F)c1)N1CC[C@@]2(CCCNC2)C1`, the activity change, negative = inhibition is reported as 3.99% (inactive).
In the case of `COCC(=O)N1CCC2(CCCN(C(=O)Nc3ccc(OC)cc3)C2)CC1`, the activity change, negative = inhibition is reported as 5.43% (inactive).
In the case of `O=C(c1ccco1)N1CCC[C@@]2(CCN(Cc3ccccc3)C2)C1`, the activity change, negative = inhibition is reported as 2.21% (inactive).
In the case of `CC(=O)N1CCC2(CCCN(C(c3ccccc3)c3ccccc3)C2)CC1`, the activity change, negative = inhibition is reported as 6.41% (inactive).
In the case of `COc1cccc(-c2ccc3ncnc(NC4CCNCC4)c3c2)c1`, the activity change, negative = inhibition is reported as 7.49% (inactive).
For `COc1ccccc1CN1CCCC2(CCN(S(C)(=O)=O)CC2)C1`, the activity change, negative = inhibition was 2.11% (inactive).
For `O=C(c1csnn1)N1CCC[C@@]2(CCN(Cc3nccs3)C2)C1`, the activity change, negative = inhibition was 6.67% (inactive).
With `O=C(c1csnn1)N1CCC2(CC1)CCN(c1ccccc1)CC2` the activity change, negative = inhibition was 4.25% (inactive).
With `CC(C)CN1CC[C@@]2(CCCN(C(=O)c3cnccn3)C2)C1` the activity change, negative = inhibition was 3.32% (inactive).
For `CN(C)c1ncc2ncc(=O)n(Cc3ccc(F)cc3)c2n1`, the activity change, negative = inhibition was 2.54% (inactive).
With `O=C(c1ccco1)N1CCC[C@@]2(CCN(c3ccccc3)C2)C1` the activity change, negative = inhibition was -7.59% (inactive).
In the case of `CC(C)CN1CC[C@@]2(CCCN(S(=O)(=O)c3ccccc3)C2)C1`, the activity change, negative = inhibition is reported as 4.19% (inactive).

Same assay, conditions: Drosophila S3 cells, BODIPY lipid droplet/cell ratio, laser cytometry; measured here: cell count channel max response; cells loaded with oleic acid
With `COC(=O)N1CCC2(CCCN(Cc3ccccc3OC)C2)CC1` the max response was 15.3%.
`Cc1noc(C)c1C(=O)N1CCC[C@@]2(CCN(Cc3ccccc3)C2)C1` showed a max response of 16.8%.
Work on `O=S(=O)(c1ccccc1)N1CCC2(CCCN(c3ncccn3)C2)CC1` yielded a max response of -5.51%.
`COc1ccc(NC(=O)N2CCCC3(CCNCC3)C2)cc1` gave a max response of -5.9%.
In the case of `COc1ccc(NC(=O)N2CC3(CCN(C(C)=O)CC3)C2)cc1`, the max response is reported as 13.9%.
With `CC(=O)N1CCC2(CC1)CN(c1ccccc1)C2` the max response was 16.4%.
`COc1ccccc1CN1CC[C@@]2(CCCN(C(=O)c3cccn3C)C2)C1` showed a max response of 9.96%.
With `Cn1cccc1C(=O)N1CCC[C@@]2(CCN(Cc3cc(C(F)(F)F)cc(C(F)(F)F)c3)C2)C1` the max response was -0.0419%.
Compound `COc1ccccc1CN1CC[C@@]2(CCCN(C(C)=O)C2)C1` has a max response of -2.53%.
In the case of `COc1ccccc1CN1CC[C@@]2(CCCN(S(C)(=O)=O)C2)C1`, the max response is reported as 7.77%.
For `O=C(c1csnn1)N1CCC2(CC1)CN(c1ccccc1)C2`, the max response was 13.3%.
`COc1ccc(NC(=O)N2CC[C@@]3(CCCN(C(=O)c4cnccn4)C3)C2)cc1` showed a max response of 2.35%.
With `CC(C)CN1CC[C@@]2(CCCN(C(=O)c3csnn3)C2)C1` the max response was -1.75%.
`CC(=O)N1CCC2(CC1)CCN(C(=O)Nc1cccc(F)c1)CC2` showed a max response of 11%.
Work on `O=C(c1cnccn1)N1CCC2(CCCN(c3ccccc3)C2)CC1` yielded a max response of 21.1%.
Work on `O=C(c1ccncc1)N1CCC2(CC1)CCN(C(c1ccccc1)c1ccccc1)CC2` yielded a max response of 0.243%.
For `COCC(=O)N1CCC[C@@]2(CCN(C(=O)Nc3cccc(F)c3)C2)C1`, the max response was 19.2%.
`CC(C)NC(=O)N1CCCC2(CCN(C(=O)c3cccc(F)c3)CC2)C1` gave a max response of 20.4%.
For `COc1ccccc1CN1CCC2(CC1)CCN(C(C)=O)CC2`, the max response was 3.13%.
For `N#Cc1ccc(CN2CCCC3(CCN(C(=O)c4cccc(F)c4)CC3)C2)cc1`, the max response was 15%.
Work on `O=C(c1ccco1)N1CCC2(CC1)CN(C(c1ccccc1)c1ccccc1)C2` yielded a max response of 5.15%.
Compound `CS(=O)(=O)N1CCC2(CC1)CN(Cc1cc(C(F)(F)F)cc(C(F)(F)F)c1)C2` has a max response of -5.23%.
Work on `CC(C)NC(=O)N1CCCC2(CCN(C(=O)c3cc(C(F)(F)F)cc(C(F)(F)F)c3)CC2)C1` yielded a max response of 16.6%.
With `N#Cc1cccc(NC(=O)N2CCC3(CC2)CCN(C(=O)c2csnn2)CC3)c1` the max response was 15%.
Work on `O=C(Oc1ccccc1)N1CCC[C@@]2(CCN(c3ncccn3)C2)C1` yielded a max response of 8.9%.
`COCC(=O)N1CCC[C@@]2(CCN(Cc3ccccc3OC)C2)C1` gave a max response of 0.0589%.
In the case of `CC(C)NC(=O)N1CC[C@@]2(CCCN(C(=O)c3cc(C(F)(F)F)cc(C(F)(F)F)c3)C2)C1`, the max response is reported as 19.4%.
In the case of `O=C(Nc1cccc(F)c1)N1CC[C@@]2(CCCNC2)C1`, the max response is reported as -1.25%.
Work on `COCC(=O)N1CCC2(CCCN(C(=O)Nc3ccc(OC)cc3)C2)CC1` yielded a max response of 13.8%.
Compound `O=C(c1ccco1)N1CCC[C@@]2(CCN(Cc3ccccc3)C2)C1` has a max response of -0.541%.
In the case of `CC(=O)N1CCC2(CCCN(C(c3ccccc3)c3ccccc3)C2)CC1`, the max response is reported as 3.3%.
`COc1cccc(-c2ccc3ncnc(NC4CCNCC4)c3c2)c1` gave a max response of -3.29%.
For `COc1ccccc1CN1CCCC2(CCN(S(C)(=O)=O)CC2)C1`, the max response was -15.8%.
`O=C(c1csnn1)N1CCC[C@@]2(CCN(Cc3nccs3)C2)C1` showed a max response of 15.7%.
Work on `O=C(c1csnn1)N1CCC2(CC1)CCN(c1ccccc1)CC2` yielded a max response of 1.9%.
In the case of `CC(C)CN1CC[C@@]2(CCCN(C(=O)c3cnccn3)C2)C1`, the max response is reported as 15.7%.
In the case of `CN(C)c1ncc2ncc(=O)n(Cc3ccc(F)cc3)c2n1`, the max response is reported as 6.58%.
Work on `O=C(c1ccco1)N1CCC[C@@]2(CCN(c3ccccc3)C2)C1` yielded a max response of 11.4%.
Work on `CC(C)CN1CC[C@@]2(CCCN(S(=O)(=O)c3ccccc3)C2)C1` yielded a max response of 1.96%.
